Source: PubChem BioAssay
This is a sample that favours compounds with a hit; in the whole collection about 6.7% have one here.
SW480 rerep – induces DNA re-replication in SW480 colon adenocarcinoma cells | SW480 DNA re-replication, Hoechst DNA content imaging, 48 h | Potency, µM (top dose mostly 46.1 µM), actives largely listed as activators | hit rate 1.8% among 340,000; note: nearly all actives have a fitted effect of over 55% in size
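Image-based read-out: total Hoechst fluorescence of nuclei (405 nm excitation, 500-530 nm emission), with hits raising the fraction of high-intensity nuclei. SW480 colon cells incubated 48 hr with compounds at 37 C.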
PINK1 modulator – PINK1 expression modulation; hit rate 0.2% among 410,000; PINK1 immunofluorescence, high-content cytometry, 24 h; Potency, µM (highest dose often 76.6 µM), most hits filed as activators; active = well fitted activation curve with a large enough effect; inconclusive = small, poorly fitted or top-dose-only effect; cell line not stated here; note: nearly all actives have a fitted effect of over 65% in size
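Stable cell line, 250 cells/well, 12 h attachment; compounds pinned at 5 concentrations, 24 h; CCCP control. Fixed with nuclear dye, primary antibodies 12 h at 10 degrees C, secondary plus cell stain; laser-scanning cytometer read.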
KB-V1 cytotox – KB-V1 MDR subline cytotoxicity. KB-V1 MDR cells viability, CellTiter-Glo, 72 h. AID 1347076. hit rate 3.4% among 400,000. Potency, µM (doses to about 46.1 µM), actives largely listed as cytotoxic; note: nearly all actives have a fitted effect of over 60% in size
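KB-V1 MDR subline cells in DMEM (phenol-red free, 10% FBS) exposed to compounds in qHTS concentration series for 72 h at 37 degrees C. Viability read by CellTiter-Glo luminescence; concentration-effect curves fitted after normalization and correction.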
KB-3-1 tox – kills parental KB-3-1 adenocarcinoma cells | hit rate 1.4% among 400,000 | Potency, µM (highest dose often 46.1 µM), actives largely listed as cytotoxic | KB-3-1 viability, CellTiter-Glo ATP luminescence, 72 h; note: nearly all actives have a fitted effect of over 60% in size
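Screening of KB-3-1 cells (DMEM, 10% FBS, phenol-red free) ran from lowest to highest compound concentration; after 72 h at 37 °C viability was read luminescently and curves fitted.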
MCF10A rerep – DNA re-replication induction in MCF 10a cells; hit rate 2.9% among 350,000; Potency, µM (highest dose often 46.1 µM), most hits filed as activators; MCF 10A DNA re-replication, Hoechst nuclear intensity, 48 h; note: nearly all actives have a fitted effect of over 50% in size
Of the large screens only hits and unclear results are named; the others gave an inactive call; ! = not confirmed by another sample. Unless noted, calls come from the whole dose curve; as a rule, active = well fitted curve in the direction sought with a large enough effect; inconclusive = small, poorly fitted or top-dose-only effect, or another doubt; inactive = no such curve, though single readings can be large; an effect the other way counts as inactive or inconclusive.

Cc1ccc(-c2ccnc(-n3ncc(C(=O)N(C)CC4CCCN(C)C4)c3C)n2)o1 (centres undefined)	none (no result: SW480 rerep, KB-V1 cytotox, KB-3-1 tox, MCF10A rerep)
CC(Nc1nc(-c2ccc(F)cc2)cs1)c1nc2cc(Cl)c(N3CCCCC3)cc2n1CCOCCO (centres undefined)	KB-3-1 tox inconclusive
O=[N+]([O-])c1ccc(NC(=S)NCCc2ccc(F)cc2)cc1	SW480 rerep inconclusive, PINK1 modulator inconclusive, KB-3-1 tox inconclusive, MCF10A rerep 10.3µM
CCc1cc2c(=O)c(-c3ccc4c(c3)OCCO4)coc2cc1OS(C)(=O)=O	SW480 rerep 9.2µM, KB-V1 cytotox inconclusive, KB-3-1 tox inconclusive
CCOC(=O)C1=C(C2=CCCCC2)c2ccc(OC)cc2N(S(=O)(=O)C(F)(F)F)C1C(=O)OCC (centres undefined)	SW480 rerep 10.3µM, MCF10A rerep 16.4µM
CC1CCCCN1Cc1c(O)ccc2c(=O)c(-c3ccc(Cl)cc3)c(C(F)(F)F)oc12 (centres undefined)	none (no result: SW480 rerep, MCF10A rerep)
Cc1ccc2[nH]c(=O)c(CN(CC3CCCO3)C(=S)Nc3ccccc3)cc2c1 (centres undefined)	SW480 rerep inconclusive, KB-V1 cytotox 4.1µM, KB-3-1 tox inconclusive, MCF10A rerep inconclusive
C[C@]12CCC(=O)C=C1CC[C@@H]1[C@@H]2CC[C@@]2(C)[C@H]1CC[C@@]21CCC(=O)O1	none
COc1ccc(CCN(C)C2CCCN(C(=O)c3sccc3C)C2)cc1OC (centres undefined)	KB-V1 cytotox inconclusive, MCF10A rerep inconclusive
CCCCN(CCCC)S(=O)(=O)c1ccc(NC(=O)c2ccc([N+](=O)[O-])cc2Cl)cc1	KB-V1 cytotox 16µM, KB-3-1 tox inconclusive
COc1ccccc1NS(=O)(=O)c1cc(NC(=O)CNC(=O)c2cc(C)cc(C)c2)ccc1C	SW480 rerep inconclusive, KB-V1 cytotox 18µM
Cc1cc(O)c(C(C)C)cc1C1(c2cc(C(C)C)c(O)cc2C)OC(=O)c2ccccc21	SW480 rerep inconclusive, KB-V1 cytotox inconclusive, KB-3-1 tox inconclusive, MCF10A rerep 9.2µM
Cc1ccc(Nc2c(-c3ccc(C)cc3)nc3ccc(C)cn23)cc1	none (no result: SW480 rerep, MCF10A rerep)
COc1ccc2oc(=O)c(-c3csc(Nc4ccc(O)cc4)n3)cc2c1	SW480 rerep inconclusive, KB-V1 cytotox inconclusive, KB-3-1 tox inconclusive, MCF10A rerep 4.1µM
CNC(=O)C[C@H]1C(=O)N(CCc2ccccc2)C[C@@H]1c1ccc(OC)cc1	none (no result: SW480 rerep, MCF10A rerep)
Cc1c(C=Nc2ccc(S(=O)(=O)N(C)C)cc2)c(O)[nH]c(=O)c1C#N	none
CCS(=O)(=O)N1Cc2ccccc2CC1C(=O)Nc1nc2ccccc2s1 (centres undefined)	KB-V1 cytotox 16µM
Cc1cc(C(=O)OCC(=O)NC2CCS(=O)(=O)C2)c(C)n1-c1ccccc1 (centres undefined)	KB-V1 cytotox 16.4µM, KB-3-1 tox inconclusive
CCS(=O)(=O)N1Cc2ccccc2CC1C(=O)Nc1nnc(SCc2ccc(F)cc2)s1 (centres undefined)	SW480 rerep inconclusive, KB-V1 cytotox 4.1µM, MCF10A rerep inconclusive
O=C1NC2(CCc3ccccc32)C(=O)N1CCOc1ccc(Cl)cc1 (centres undefined)	none
CCOCCCn1c(=N)c(C(=O)NCc2cccnc2)cc2c(=O)n3ccccc3nc21	none (no result: SW480 rerep, MCF10A rerep)
COc1ccc(/C=C2\CCc3ccccc3C2=O)cc1O	SW480 rerep 0.517µM, KB-V1 cytotox 5.17µM, KB-3-1 tox 3.66µM, MCF10A rerep inconclusive
CCOC(=O)c1ccc(-c2ccc3ncnc(NCc4cccs4)c3c2)o1	KB-3-1 tox inconclusive (no result: SW480 rerep, PINK1 modulator, MCF10A rerep)
Cc1ccc(Nc2c(-c3ccccn3)nc3cc(C)ccn23)cc1	PINK1 modulator inconclusive, KB-V1 cytotox inconclusive, KB-3-1 tox inconclusive, MCF10A rerep inconclusive
O=C(O)c1cc(S(=O)(=O)N(Cc2ccccc2)c2ccc(Cl)cc2)ccc1Cl	SW480 rerep inconclusive, MCF10A rerep 21µM
O=C(/C=C/c1ccco1)N1CCCC(c2ccccc2)C1 (centres undefined)	SW480 rerep inconclusive, MCF10A rerep inconclusive
CCc1ccc(-c2cc(C)no2)cc1S(=O)(=O)N1CCN(c2ccc(F)cc2)CC1	SW480 rerep inconclusive, KB-V1 cytotox 12µM, KB-3-1 tox inconclusive
COc1ccc(CCn2c(=S)[nH]c3cc(C(=O)NCc4ccco4)ccc3c2=O)cc1OC	KB-3-1 tox 16.4µM, MCF10A rerep inconclusive
Cc1ccc2nc3c(cc(C(=O)NCc4ccco4)c(=N)n3C(C)C)c(=O)n2c1	none (no result: SW480 rerep, MCF10A rerep)
CCOc1ccccc1N1CCN(C(=O)c2ccc(Cl)c(S(=O)(=O)N3CCCCC3)c2)CC1	KB-V1 cytotox 7.3µM, MCF10A rerep inconclusive
Cc1cc(CC(=O)O)n(C)c1C(=O)c1ccc(Cl)cc1	MCF10A rerep 29.9µM!
Cc1[nH]c2ccccc2c1C(=O)C(C)Sc1nc2ccccc2c(=O)n1Cc1cccnc1 (centres undefined)	none (no result: SW480 rerep, MCF10A rerep)
Cc1[nH]cnc1C(=O)N/N=C/c1c(Cl)cccc1Cl	KB-V1 cytotox 21µM, KB-3-1 tox 16µM
Cc1ccc(F)c(S(=O)(=O)NC(=O)C2(C)CCN2C(=O)CC2CCCCC2)c1 (centres undefined)	KB-V1 cytotox inconclusive (no result: SW480 rerep, MCF10A rerep)
Cc1noc(C)c1C(=O)N1CCC[C@@]2(CCN(C(=O)Nc3ccccc3)C2)C1	none (no result: SW480 rerep, KB-V1 cytotox, KB-3-1 tox, MCF10A rerep)
CC(=O)NC(Cc1ccc(F)cc1)C(=O)NC1CCN(C(=O)Nc2ccccc2C)CC1 (centres undefined)	KB-V1 cytotox inconclusive
Cc1ccc(NC(=O)c2cc(S(=O)(=O)NCCC3=CCCCC3)ccc2F)cc1	KB-V1 cytotox 2.3µM, KB-3-1 tox inconclusive, MCF10A rerep inconclusive
Cc1cccc(NC(=O)c2ccc3nccnc3c2)c1C	none
CSc1nsc(/C=C/Nc2ccc(C(=O)O)cc2)c1C#N	SW480 rerep inconclusive, MCF10A rerep 5.17µM
Cc1cc(C(=O)COC(=O)CC2Sc3ccccc3NC2=O)c(C)n1-c1ccc(Br)cc1 (centres undefined)	KB-V1 cytotox inconclusive
CCn1c(SCC(=O)N/N=C/C(C)=C\c2ccco2)nnc1-c1ccccc1	MCF10A rerep inconclusive
COc1ccc(-c2ccnc(-n3ncc(C(=O)NCc4cccnc4)c3C3CC3)n2)cc1F	none (no result: SW480 rerep, KB-V1 cytotox, KB-3-1 tox, MCF10A rerep)
COc1ccc(COC(=O)c2sc3nc4n(c(=O)c3c2C)CCC4)cc1	KB-V1 cytotox 8.2µM
N#C/C(=C\c1cn(-c2ccccc2)nc1-c1cc2ccccc2o1)c1nc2ccccc2[nH]1	SW480 rerep 2.91µM, PINK1 modulator inconclusive, KB-V1 cytotox inconclusive, MCF10A rerep inconclusive
OC(c1ccc(F)cc1)c1nc(-c2ccoc2)cs1 (centres undefined)	none (no result: SW480 rerep, MCF10A rerep)
CCCNS(=O)(=O)c1ccc(CCC(=O)N2CCN(c3ccc(OC)cc3)CC2)cc1	KB-V1 cytotox 20.6µM
O=c1cc(N2CCCCC2)c(-c2ccccc2)nn1Cc1ccc(Cl)cc1Cl	MCF10A rerep 14.6µM
COc1cc(CN(C(=O)c2ccco2)c2ccc(C)cc2)ccc1O	KB-V1 cytotox 13µM
COc1ccc(N(CC(=O)N/N=C/c2ccc(-c3ccc([N+](=O)[O-])cc3)o2)S(=O)(=O)c2ccc(C)cc2)cc1	SW480 rerep 9.2µM, MCF10A rerep inconclusive
CC1CC(C)CN(C(=O)c2cc(S(=O)(=O)N3CCCCC3)ccc2Cl)C1 (centres undefined)	none
Cc1cccc(CNc2ncncc2-c2ccccc2C)c1	none (no result: SW480 rerep, KB-V1 cytotox, KB-3-1 tox, MCF10A rerep)
